Experimental findings from PubChem BioAssay are described below.

Structures are written as SMILES. Active and inactive are the calls of the source.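 Rule for the calls, unless noted: active = fluorescence slope after compound addition differing from the mean of all tested samples at 99.7% confidence, mostly higher but some lower; inactive = the rest.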

Test [1] in a line: inhibitors of TNFa-induced NFkB p65 translocation, primary screen, imaging, HUVEC, MLSMR starter and 10KST1 sets (AID 438;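 active = inhibition above 20% together with a positive visual image hit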;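 note: compound added about 3h40 before a 20 min TNFalpha stimulation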;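 for inhibition: signal is the nuclear over cytoplasmic p65 intensity ratio per well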). The following applies: HUVEC TNFa-induced p65 nuclear translocation; cell count: measured here: nuclei count (cytotoxicity indicator), at 2.08 µM; inhibition: at 2 µM, stronger effect = higher value, 0% TNFa-plus-vehicle, 100% no-TNFa wells.
Test [2] in a line: endothelial E-selectin expression blockers – imaging, HUVEC, immunofluorescence, MLSMR starter and 10KST1 sets, primary screen (AID 487;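 active = visually confirmed hit in the image check and inhibition above 20%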;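 for inhibition: signal is fraction of cell area covered by stained E-selectin grains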;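 for nuclei count: 100% = median nuclei count of all wells on the same plate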). The conditions noted are these: HUVEC TNFalpha-induced E-selectin immunofluorescence imaging, at 2 µM; inhibition: stronger effect = higher value; nuclei count: measured here: cell number, toxicity.
A short description of test [3]: Primary imaging screen for DUSP6 inhibitors that restore phospho-Erk in transfected HeLa cells, chemical complementation (AID 609;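 active = compounds giving at least 50% inhibition in the cell-based MKP-3 phosphatase rescue imaging test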;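 for inhibition: phospho-Erk level distribution per well compared with pooled transfected vehicle control wells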). The following applies: HeLa MKP-3 transfected, phospho-Erk imaging KS statistic, at 10 µM, cells stimulated with TPA for 15 min.
Test [4] concerns the target Dual specificity protein phosphatase 6 (Homo sapiens) (UniProt Q16828). The test is described as above. The conditions noted are these: HeLa MKP-3 transfected, phospho-Erk imaging KS statistic; at 10 µM; stronger effect = higher value; cells stimulated with TPA for 15 min.
The target in test [5] is Voltage-gated potassium channel subunit beta-2 (Rattus norvegicus) (UniProt P62483). Nature of the test: inhibitors of rat Kvbeta2 reductase activity – biochemical, NADPH fluorescence, primary screen (AID 622;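 active = fluorescence slope higher than the sample average by over 3 SD, cut at about -0.22 in these data, passing the limit was not always enough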;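 note: slope of raw intensity against log time taken from 70 to 1610 s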). The following applies: recombinant KvBeta, 4-cyanobenzaldehyde reduction, at 10 µM, stronger effect = higher value.
Chain of Voltage-gated potassium channel subunit beta-2 (Rattus norvegicus) (P62483 whole entry, looked up): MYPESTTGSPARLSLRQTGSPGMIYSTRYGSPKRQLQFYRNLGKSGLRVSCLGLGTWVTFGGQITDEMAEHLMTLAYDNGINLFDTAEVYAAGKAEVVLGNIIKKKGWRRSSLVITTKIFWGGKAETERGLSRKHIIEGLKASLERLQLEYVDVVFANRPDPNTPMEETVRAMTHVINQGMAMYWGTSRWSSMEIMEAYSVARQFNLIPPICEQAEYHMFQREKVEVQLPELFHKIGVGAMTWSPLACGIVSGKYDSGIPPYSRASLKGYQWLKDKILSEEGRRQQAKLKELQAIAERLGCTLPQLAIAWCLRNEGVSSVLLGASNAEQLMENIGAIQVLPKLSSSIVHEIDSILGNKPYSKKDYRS
For test [6] the target is unchanged. The experiment in a line: enhancers of rat Kvbeta2 NADPH turnover – biochemical, NADPH fluorescence, primary screen (AID 623;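 active = NADPH fluorescence slope more negative than the mean of all samples by about 3 SD, 99.7% confidence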;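 note: fluorescence intensity change per second fitted from 20 to 320 s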). The following applies: Recombinant KvBeta, NADPH fluorescence decrease slope, 10 min; at 10 µM; stronger effect = lower value.
For test [7], the target named is Muscarinic acetylcholine receptor M4 (Homo sapiens) (UniProt P08173). The experiment in a line: M4-linked GIRK flux change, two-sided – cell-based, HEK293 M4/GIRK, thallium flux, BTC-AM, M4 allosteric agonist project, primary screen (AID 625).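 Note: thallium influx through GIRK channels coupled to M4 in HEK293 cells with BTC-AM dye.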 The following applies: at 10 µM, actives lie on both sides.
Chain of Muscarinic acetylcholine receptor M4 (Homo sapiens) (P08173 whole entry, looked up): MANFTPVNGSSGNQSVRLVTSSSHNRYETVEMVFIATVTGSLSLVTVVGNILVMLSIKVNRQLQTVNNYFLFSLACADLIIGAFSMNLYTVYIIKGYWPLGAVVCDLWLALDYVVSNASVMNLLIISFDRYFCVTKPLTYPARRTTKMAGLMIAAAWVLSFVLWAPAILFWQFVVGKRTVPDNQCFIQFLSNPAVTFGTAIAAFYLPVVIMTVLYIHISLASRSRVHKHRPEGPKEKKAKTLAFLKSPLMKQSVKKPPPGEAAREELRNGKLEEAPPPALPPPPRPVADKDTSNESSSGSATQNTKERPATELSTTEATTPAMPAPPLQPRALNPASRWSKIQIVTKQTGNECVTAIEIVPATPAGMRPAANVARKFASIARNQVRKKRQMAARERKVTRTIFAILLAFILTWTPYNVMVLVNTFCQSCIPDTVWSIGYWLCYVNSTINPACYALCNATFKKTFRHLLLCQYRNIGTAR
Test [8] is described as follows: inhibitors of larval lipid processing in zebrafish, primary screen, whole organism, PED6 fluorescence, gall bladder and intestine (AID 686;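 active = a full or partial loss of lipid-probe fluorescence in the fish gall bladder, intestine or both, judged by eye; inactive = no fluorescence loss, or compound toxic to the fish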;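 note: larvae 5 to 7 days old with five fish per well; signal comes from phospholipase A2 cleavage of quenched PED6 carried via bile; overnight exposure to compound and PED6 before scoring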). The following applies: Zebrafish larvae PED6 lipid processing, fluorescence scoring; screened at 20 µM (by protocol).
Test [9] can be described thus: loss of swimming-algae plug formation – whole organism, Chlamydomonas reinhardtii, WT vs cilia-less mutant, absorbance, 96-well, primary screen (AID 463189;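 active = inhibition at or above 50% relative to wild type and mutant plate controls; inactive = inhibition below 50%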;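 note: 0% = wild type cc124 cells in DMSO and 100% = ciliumless bld1 mutant cells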). The conditions noted are these: Chlamydomonas reinhardtii gravitaxis, OD600 absorbance, 2 days; at 10 µM; stronger effect = higher value.
The mark [10] stands for this setting: measured here: cell density z-score.
Setting [11] is: measured here: nuclear c-Myc green intensity z-score.
Where [12] appears, read: measured here: nuclear pErk red intensity z-score, stronger effect = higher value.

Chain of Dual specificity protein phosphatase 6 (Homo sapiens) (Q16828 whole entry, looked up): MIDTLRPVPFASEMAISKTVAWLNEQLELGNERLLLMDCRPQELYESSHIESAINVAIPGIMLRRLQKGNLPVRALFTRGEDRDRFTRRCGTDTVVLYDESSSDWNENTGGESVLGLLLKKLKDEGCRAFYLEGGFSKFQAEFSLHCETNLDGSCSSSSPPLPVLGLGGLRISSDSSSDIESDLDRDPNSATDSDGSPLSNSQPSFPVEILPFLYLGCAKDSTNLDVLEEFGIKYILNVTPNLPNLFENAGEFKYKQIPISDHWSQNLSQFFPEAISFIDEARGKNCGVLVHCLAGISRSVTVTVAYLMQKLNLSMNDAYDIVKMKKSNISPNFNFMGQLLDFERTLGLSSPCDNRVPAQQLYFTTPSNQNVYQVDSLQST

The inhibition is the drop in the measured response relative to a control, in per cent. Turning to `Cc1ccccc1N1C(=O)C2ON(c3ccccc3)C(c3cccnc3)C2C1=O` (stereo unspecified), the cell count in test [1] was 541. Also, the inhibition in [1] is -7% (inactive); in test [2], 20.1% (inactive); in test [4] it was 7.7% (inactive); in test [9] it was -7.8% (inactive). The compound further had a nuclei count in test [2] of 88.7%. Besides, the z-score is 1.39 in test [3] (setting [10]), 0.945 in [3] (setting [11]) and -1.38 in [3] (setting [12]). Besides, the fluorescence slope is -0.502 (inactive) in [5] and 0.00555 (inactive) in test [7]. The NADPH fluorescence slope in test [6] is -4.4e-05 (inactive). The result in test [8] was inactive.

With `CCOC(=O)CNS(=O)(=O)c1cc(-c2n[nH]c(=O)c3ccccc23)ccc1C`, the cell count in test [1] came out at 550. Besides, the inhibition is -12.6% (inactive) in test [1], -67% (inactive) in [2], 20.2% (inactive) in test [4] and 2.8% (inactive) in test [9]. Further, the nuclei count in test [2] was 151%. Besides, the figures for the z-score in [3] (setting [10]), in test [3] (setting [11]) and in [3] (setting [12]) were 2.42, 0.186 and 0.634, respectively. Besides, the fluorescence slope in [5] is -0.47 (inactive); in test [7], 0.00467 (inactive). Further, the NADPH fluorescence slope in [6] was -0.000102 (inactive). For the same compound, the outcome in test [8] was inactive.

Regarding `COc1ccc(C(O)C(CN2CCOCC2)c2ccccc2)cc1` (stereo unspecified), the cell count in test [1] came to 393. Besides, the inhibition in test [1] was -2.8% (inactive); in test [2], -22.6% (inactive); in [4], -2.59% (inactive); in [9], -3.86% (inactive). The compound also displayed a nuclei count in test [2] of 144%. Besides, the z-score in test [3] (setting [10]) was -0.497; in test [3] (setting [11]) it was -1.2; in [3] (setting [12]) it was 2.05. The fluorescence slope is -0.44 (inactive) in test [5] and 0.00559 (inactive) in test [7]. In addition, in test [6], the NADPH fluorescence slope is -0.00013 (inactive). Also, the outcome in test [8] was inactive.

For `CCSc1nnc(NC(=O)NCC(F)(F)F)s1`, the cell count in test [1] came out at 580. Moreover, the inhibition in test [1] is -4.9% (inactive); in test [2], 31.5% (inactive); in test [4], 9.07% (inactive); in test [9], -11.4% (inactive). The nuclei count in test [2] was 96.4%. For the same compound, the z-score in test [3] (setting [10]) was 1.02; in test [3] (setting [11]) it was -0.999; in [3] (setting [12]), -0.913. Also, the fluorescence slope in test [5] was -0.469 (inactive); in test [7] it was 0.00649 (inactive). The NADPH fluorescence slope in test [6] is -3.9e-05 (inactive). The compound was called inactive in [8].

`COc1ccc2nc(/N=C(\N)NC(=O)C(C)(C)C)nc(C)c2c1`: the cell count in [1] was determined as 503. Further, the inhibition in [1] was -6.3% (inactive); in test [2] it was -18.6% (inactive); in test [4], 9.91% (inactive); in [9], 2.17% (inactive). This compound came in with a nuclei count in test [2] of 184%. Further, the results for the z-score in [3] (setting [10]), in [3] (setting [11]) and in test [3] (setting [12]) were 0.367, -0.163 and -0.285, respectively. The fluorescence slope in [5] is -0.361 (inactive); in test [7] it was 0.00616 (inactive). The NADPH fluorescence slope in test [6] was -3e-05 (inactive). Further, the outcome in test [8] was “inactive; toxic”.

Regarding `CCn1nc(NC(=O)c2ccco2)c2cc3ccccc3nc21`, in test [1], the cell count was determined as 700. Also, the inhibition in [1] was -11.3% (inactive); in test [2], -20.2% (inactive); in test [4], -6.48% (inactive); in [9], -8.58% (inactive). Further, the nuclei count in test [2] was 168%. In addition, the values for the z-score in test [3] (setting [10]), in [3] (setting [11]) and in [3] (setting [12]) were -0.0808, 0.362 and -0.0698, respectively. For the same compound, the fluorescence slope in test [5] was -0.404 (inactive); in test [7], 0.0055 (inactive). In addition, the NADPH fluorescence slope in test [6] was -4.1e-05 (inactive). In addition, the outcome in test [8] was inactive.

For `NC(=O)CSc1nnc2n(-c3ccccc3)c(=O)c3c4c(sc3n12)CCCCC4`, the cell count in test [1] was 376. The inhibition is -1.4% (inactive) in test [1], -45.3% (inactive) in test [2], -2.59% (inactive) in [4] and 7.56% (inactive) in [9]. In test [2], this compound displayed a nuclei count of 193%. Moreover, the z-score is -0.963 in test [3] (setting [10]), 1.04 in test [3] (setting [11]) and 0.285 in [3] (setting [12]). Moreover, the fluorescence slope in test [5] was -0.51 (inactive); in [7], 0.00448 (inactive). Besides, the NADPH fluorescence slope in test [6] was -0.000119 (inactive). Besides, the compound was called inactive in [8].

In the case of `COc1ccc(-n2ncc3c(NCCCn4ccnc4)ncnc32)cc1`, the cell count in [1] came to 614. Moreover, the inhibition in test [1] is -4% (inactive); in test [2], 0.9% (inactive); in [4], 3.42% (inactive); in test [9], 1.19% (inactive). For the same compound, in test [2], the nuclei count is 170%. Moreover, the z-score in [3] (setting [10]) is -0.682; in test [3] (setting [11]), 1.35; in [3] (setting [12]), -0.266. In addition, the fluorescence slope in test [5] was -0.394 (inactive); in [7], 0.00474 (inactive). Further, in test [6], the NADPH fluorescence slope was -5.9e-06 (inactive). The compound was classed as inactive in test [8].

In the case of `Cc1ccc(C(=O)/C=C/Nc2ccccn2)cc1`, the cell count in [1] is 361. The inhibition in test [1] is -5.9% (inactive); in [2], -98.9% (inactive); in test [4], 15.4% (inactive); in [9] it was 35.5% (inactive). The nuclei count in test [2] was 104%. The z-score in test [3] (setting [10]) was 0.761; in test [3] (setting [11]), 0.782; in test [3] (setting [12]), -1.14. In addition, the fluorescence slope in test [5] is -0.455 (inactive); in test [7] it was 0.00424 (inactive). Moreover, the NADPH fluorescence slope in test [6] is -3.3e-05 (inactive). The compound was classed as inactive in test [8].

Consider `Cn1c(=O)c2c(nc(N3CCC(C(N)=O)CC3)n2CCSc2nc3ccccc3s2)n(C)c1=O`, for which the cell count in test [1] was 657. Also, the inhibition in test [1] is -10.1% (inactive); in [2] it was -52% (inactive); in test [4] it was 7.42% (inactive); in test [9], 21.2% (inactive). Moreover, the nuclei count in test [2] was 183%. Further, the z-score in test [3] (setting [10]) was 0.335; in test [3] (setting [11]), 0.459; in test [3] (setting [12]) it was -0.422. Further, the fluorescence slope is -0.431 (inactive) in [5] and 0.00515 (inactive) in test [7]. Also, the NADPH fluorescence slope in test [6] is -6.4e-05 (inactive). Also, the call in test [8] was inactive.

For the compound `Nc1nnnn1/N=C/c1cccc(Oc2ccccc2)c1`, the cell count in test [1] was found to be 539. Moreover, the inhibition in [1] was -12.1% (inactive); in test [2], 65.8% (inactive); in test [4], 21% (inactive); in test [9] it was 13.4% (inactive). For the same compound, the nuclei count in [2] was determined as 88.7%. The figures for the z-score in [3] (setting [10]), in test [3] (setting [11]) and in test [3] (setting [12]) were 1.62, -1.31 and -1.66, respectively. Moreover, the fluorescence slope in test [5] is -0.523 (inactive); in [7], 0.00678 (inactive). The NADPH fluorescence slope in [6] is -1.8e-05 (inactive). In test [8], the outcome was inactive.

In the case of `CC12CN3CC(C)(CN(C1)C3c1ccc(Cl)cc1Cl)C2O` (stereo unspecified), the cell count in [1] was 486. Further, the inhibition in [1] was -4% (inactive); in test [2], -90.6% (inactive); in test [4], -0.584% (inactive); in test [9], -8.3% (inactive). The nuclei count in [2] stood at 121%. For the same compound, the z-score in test [3] (setting [10]) was -2.88; in test [3] (setting [11]), 1.19; in test [3] (setting [12]) it was -1.32. The fluorescence slope was -0.52 (inactive) in [5] and 0.0049 (inactive) in test [7]. In addition, the NADPH fluorescence slope in [6] was -6.5e-05 (inactive). The result in test [8] was inactive.
